# Assay results as given in article PMC7862700, “An all-to-all approach to the identification of sequence-specific readers for epigenetic DNA modifications on cytosine”.
# Legend:
# Assay in all cases: DAPPL (digital affinity profiling via proximity ligation, sequencing); 10 mM Tris-HCl pH 7.5, 50 mM NaCl, 1 mM DTT, 4% glycerol, room temperature, 30 min; GST-TFs on glutathione beads, 16-mer random dsDNA library, 0.1% formaldehyde crosslink after washing; high values mean tight binding
# Details in all cases: protein: recombinant; tags: N-terminal GST; dsDNA, one strand shown
# [1] = target: T1, ERF (Homo sapiens, UniProt P50548 1-548)
# T1 sequence: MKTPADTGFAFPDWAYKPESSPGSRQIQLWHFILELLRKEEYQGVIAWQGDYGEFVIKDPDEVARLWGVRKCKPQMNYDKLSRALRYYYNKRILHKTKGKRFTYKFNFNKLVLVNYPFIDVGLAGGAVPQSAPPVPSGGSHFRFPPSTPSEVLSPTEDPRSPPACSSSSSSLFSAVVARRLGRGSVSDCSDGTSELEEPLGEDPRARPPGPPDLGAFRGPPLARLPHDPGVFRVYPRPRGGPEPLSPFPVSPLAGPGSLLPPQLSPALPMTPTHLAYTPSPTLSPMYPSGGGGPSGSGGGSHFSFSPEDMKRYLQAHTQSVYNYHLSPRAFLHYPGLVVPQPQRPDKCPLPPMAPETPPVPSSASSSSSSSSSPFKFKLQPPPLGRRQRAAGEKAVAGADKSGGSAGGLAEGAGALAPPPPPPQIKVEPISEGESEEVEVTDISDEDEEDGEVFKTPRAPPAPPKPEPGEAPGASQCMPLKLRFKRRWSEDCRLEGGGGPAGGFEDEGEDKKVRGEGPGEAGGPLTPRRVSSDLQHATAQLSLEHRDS
# Summary of the method: (§1)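 Binding signal is given per hexamer as its read frequency for a factor divided by its frequency in the tag-only sample. GST-fused human transcription factors were expressed in yeast, captured on glutathione beads, barcoded with DNA and pooled with that sample, then incubated with 200 nmole of a 16-mer random double-stranded DNA library in Tris/NaCl/DTT/glycerol buffer for 30 min at room temperature. The pools were then washed, crosslinked, proximity-ligated, amplified by PCR and sequenced on an Illumina NextSeq500.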
# [2] = target: T2, ETV3L (Homo sapiens, UniProt Q6ZN32 1-361)
# T2 sequence: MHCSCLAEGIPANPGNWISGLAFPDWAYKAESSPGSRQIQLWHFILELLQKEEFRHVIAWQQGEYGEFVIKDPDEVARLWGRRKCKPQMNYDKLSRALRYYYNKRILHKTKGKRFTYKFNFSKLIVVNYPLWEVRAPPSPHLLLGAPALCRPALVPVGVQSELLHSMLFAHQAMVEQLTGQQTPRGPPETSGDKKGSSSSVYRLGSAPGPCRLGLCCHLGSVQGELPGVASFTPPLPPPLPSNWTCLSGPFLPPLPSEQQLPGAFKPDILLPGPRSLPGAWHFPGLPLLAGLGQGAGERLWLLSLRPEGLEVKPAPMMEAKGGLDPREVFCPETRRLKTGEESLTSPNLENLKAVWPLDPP
# Summary of the method: as §1
# [3] = target: T3, ETS2 (Homo sapiens, UniProt P15036 1-469)
# T3 sequence: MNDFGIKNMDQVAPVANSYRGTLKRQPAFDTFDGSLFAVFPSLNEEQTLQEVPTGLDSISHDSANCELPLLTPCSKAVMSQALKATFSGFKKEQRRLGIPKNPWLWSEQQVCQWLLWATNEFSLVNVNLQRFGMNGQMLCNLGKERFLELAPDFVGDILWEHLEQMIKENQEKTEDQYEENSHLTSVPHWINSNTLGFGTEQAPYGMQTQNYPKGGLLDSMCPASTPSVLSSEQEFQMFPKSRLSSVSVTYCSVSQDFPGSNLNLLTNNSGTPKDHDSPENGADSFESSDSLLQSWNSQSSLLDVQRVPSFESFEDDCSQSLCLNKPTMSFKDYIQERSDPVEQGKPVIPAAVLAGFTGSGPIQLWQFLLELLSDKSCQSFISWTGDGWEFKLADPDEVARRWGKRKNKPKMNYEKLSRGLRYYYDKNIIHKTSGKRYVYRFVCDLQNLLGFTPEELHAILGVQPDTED
# Summary of the method: as §1
# [4] = target: T4, SPDEF (Homo sapiens, UniProt O95238 1-335)
# T4 sequence: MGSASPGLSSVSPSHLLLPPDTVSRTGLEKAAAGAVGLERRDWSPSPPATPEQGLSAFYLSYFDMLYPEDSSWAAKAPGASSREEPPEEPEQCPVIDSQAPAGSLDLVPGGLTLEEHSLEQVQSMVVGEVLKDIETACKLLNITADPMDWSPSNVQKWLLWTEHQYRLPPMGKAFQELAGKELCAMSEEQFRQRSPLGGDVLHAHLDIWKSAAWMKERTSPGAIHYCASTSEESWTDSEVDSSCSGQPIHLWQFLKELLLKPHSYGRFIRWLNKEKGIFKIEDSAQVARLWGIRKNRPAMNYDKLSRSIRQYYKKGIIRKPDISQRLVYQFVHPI
# Summary of the method: as §1
# [5] = target: T5, ETV7 (Homo sapiens, UniProt Q9Y603 1-341)
# T5 sequence: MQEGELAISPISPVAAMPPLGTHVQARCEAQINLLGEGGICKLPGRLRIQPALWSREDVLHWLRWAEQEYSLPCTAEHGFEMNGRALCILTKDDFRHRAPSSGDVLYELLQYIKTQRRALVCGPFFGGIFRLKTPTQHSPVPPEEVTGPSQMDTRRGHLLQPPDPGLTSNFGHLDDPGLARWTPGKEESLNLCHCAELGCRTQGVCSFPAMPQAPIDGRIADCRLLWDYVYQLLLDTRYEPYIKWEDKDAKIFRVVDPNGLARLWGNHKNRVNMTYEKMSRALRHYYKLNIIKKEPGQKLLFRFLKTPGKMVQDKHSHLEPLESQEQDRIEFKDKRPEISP
# Summary of the method: as §1
# [6] = target: T6, ELF5 (Homo sapiens, UniProt Q9UKW6-2 1-255)
# T6 sequence: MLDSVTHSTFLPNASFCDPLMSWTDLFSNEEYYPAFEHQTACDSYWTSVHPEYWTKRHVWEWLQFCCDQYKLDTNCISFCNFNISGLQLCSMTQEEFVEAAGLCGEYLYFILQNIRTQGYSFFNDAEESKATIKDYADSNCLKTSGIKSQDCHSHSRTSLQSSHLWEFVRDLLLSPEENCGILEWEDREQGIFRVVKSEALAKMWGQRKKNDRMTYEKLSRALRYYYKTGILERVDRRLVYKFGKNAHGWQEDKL
# Summary of the method: as §1
# [7] = target: T7, ETV3 (Homo sapiens, UniProt P41162-2 1-143)
# T7 sequence: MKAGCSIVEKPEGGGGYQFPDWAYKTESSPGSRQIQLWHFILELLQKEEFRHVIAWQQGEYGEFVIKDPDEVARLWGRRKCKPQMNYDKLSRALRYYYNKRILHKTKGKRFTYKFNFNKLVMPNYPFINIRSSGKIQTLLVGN
# Summary of the method: as §1
# [8] = target: ETV6 (Homo sapiens, UniProt P41212 1-452)
# Chain of ETV6 (P41212 whole entry): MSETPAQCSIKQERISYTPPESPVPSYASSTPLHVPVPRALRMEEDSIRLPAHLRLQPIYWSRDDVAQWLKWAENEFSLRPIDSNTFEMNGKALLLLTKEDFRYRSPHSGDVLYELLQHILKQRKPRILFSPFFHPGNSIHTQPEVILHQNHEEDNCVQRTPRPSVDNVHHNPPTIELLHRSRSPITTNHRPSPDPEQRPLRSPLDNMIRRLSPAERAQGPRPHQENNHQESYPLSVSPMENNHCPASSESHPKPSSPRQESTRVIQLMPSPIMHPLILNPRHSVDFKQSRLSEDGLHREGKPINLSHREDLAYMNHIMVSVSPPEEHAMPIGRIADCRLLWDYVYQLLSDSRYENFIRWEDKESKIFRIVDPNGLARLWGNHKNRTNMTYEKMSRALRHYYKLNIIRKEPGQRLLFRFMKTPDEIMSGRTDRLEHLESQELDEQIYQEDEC
# Summary of the method: as §1
sequence,measurement,setting,value
CATTAC,binding signal,[1],"1.09 fold enrichment (6-mer frequency, TF over GST control)"
same,binding signal,[2],"1.14 fold enrichment (6-mer frequency, TF over GST control)"
same,binding signal,[3],"1.23 fold enrichment (6-mer frequency, TF over GST control)"
same,binding signal,[4],"1.14 fold enrichment (6-mer frequency, TF over GST control)"
same,binding signal,[5],"1.03 fold enrichment (6-mer frequency, TF over GST control)"
same,binding signal,[6],"1.1 fold enrichment (6-mer frequency, TF over GST control)"
same,binding signal,[7],"1.13 fold enrichment (6-mer frequency, TF over GST control)"
same,binding signal,[8],"1.11 fold enrichment (6-mer frequency, TF over GST control)"
TCCGCG,binding signal,[1],"1.22 fold enrichment (6-mer frequency, TF over GST control)"
same,binding signal,[2],"1.29 fold enrichment (6-mer frequency, TF over GST control)"
same,binding signal,[3],"1.36 fold enrichment (6-mer frequency, TF over GST control)"
same,binding signal,[4],"1.4 fold enrichment (6-mer frequency, TF over GST control)"
same,binding signal,[5],"1.31 fold enrichment (6-mer frequency, TF over GST control)"
same,binding signal,[6],"1.55 fold enrichment (6-mer frequency, TF over GST control)"
same,binding signal,[7],"1.37 fold enrichment (6-mer frequency, TF over GST control)"
same,binding signal,[8],"1.25 fold enrichment (6-mer frequency, TF over GST control)"
CGATAT,binding signal,[1],"1.1 fold enrichment (6-mer frequency, TF over GST control)"
same,binding signal,[2],"1.14 fold enrichment (6-mer frequency, TF over GST control)"
same,binding signal,[3],"1.12 fold enrichment (6-mer frequency, TF over GST control)"
same,binding signal,[4],"1.06 fold enrichment (6-mer frequency, TF over GST control)"
same,binding signal,[5],"1.11 fold enrichment (6-mer frequency, TF over GST control)"
same,binding signal,[6],"1.06 fold enrichment (6-mer frequency, TF over GST control)"
same,binding signal,[7],"1.03 fold enrichment (6-mer frequency, TF over GST control)"
same,binding signal,[8],"1.06 fold enrichment (6-mer frequency, TF over GST control)"
GGGCTA,binding signal,[1],"1.02 fold enrichment (6-mer frequency, TF over GST control)"
same,binding signal,[2],"1.18 fold enrichment (6-mer frequency, TF over GST control)"
same,binding signal,[3],"1.2 fold enrichment (6-mer frequency, TF over GST control)"
same,binding signal,[4],"1.09 fold enrichment (6-mer frequency, TF over GST control)"
same,binding signal,[5],"1.06 fold enrichment (6-mer frequency, TF over GST control)"
same,binding signal,[6],"1.09 fold enrichment (6-mer frequency, TF over GST control)"
same,binding signal,[7],"1.12 fold enrichment (6-mer frequency, TF over GST control)"
same,binding signal,[8],"1.13 fold enrichment (6-mer frequency, TF over GST control)"
TTTATT,binding signal,[1],"1.21 fold enrichment (6-mer frequency, TF over GST control)"
same,binding signal,[2],"1.44 fold enrichment (6-mer frequency, TF over GST control)"
same,binding signal,[3],"1.21 fold enrichment (6-mer frequency, TF over GST control)"
same,binding signal,[4],"1.2 fold enrichment (6-mer frequency, TF over GST control)"
same,binding signal,[5],"1.31 fold enrichment (6-mer frequency, TF over GST control)"
same,binding signal,[6],"1.24 fold enrichment (6-mer frequency, TF over GST control)"
same,binding signal,[7],"1.33 fold enrichment (6-mer frequency, TF over GST control)"
same,binding signal,[8],"1.28 fold enrichment (6-mer frequency, TF over GST control)"
GCTCTG,binding signal,[1],"1.03 fold enrichment (6-mer frequency, TF over GST control)"
same,binding signal,[2],"1.23 fold enrichment (6-mer frequency, TF over GST control)"
same,binding signal,[3],"1.12 fold enrichment (6-mer frequency, TF over GST control)"
same,binding signal,[4],"1.06 fold enrichment (6-mer frequency, TF over GST control)"
same,binding signal,[5],"1.17 fold enrichment (6-mer frequency, TF over GST control)"
same,binding signal,[6],"1.02 fold enrichment (6-mer frequency, TF over GST control)"
same,binding signal,[7],"1.17 fold enrichment (6-mer frequency, TF over GST control)"
same,binding signal,[8],"1.17 fold enrichment (6-mer frequency, TF over GST control)"
ACCATC,binding signal,[1],"1.14 fold enrichment (6-mer frequency, TF over GST control)"
same,binding signal,[2],"1.13 fold enrichment (6-mer frequency, TF over GST control)"
same,binding signal,[3],"1.12 fold enrichment (6-mer frequency, TF over GST control)"
same,binding signal,[4],"1.09 fold enrichment (6-mer frequency, TF over GST control)"
same,binding signal,[5],"1.16 fold enrichment (6-mer frequency, TF over GST control)"
same,binding signal,[6],"1.06 fold enrichment (6-mer frequency, TF over GST control)"
same,binding signal,[7],"1.03 fold enrichment (6-mer frequency, TF over GST control)"
same,binding signal,[8],"1.06 fold enrichment (6-mer frequency, TF over GST control)"
CTGTTG,binding signal,[1],"1.17 fold enrichment (6-mer frequency, TF over GST control)"
same,binding signal,[2],"1.07 fold enrichment (6-mer frequency, TF over GST control)"
same,binding signal,[3],"1.21 fold enrichment (6-mer frequency, TF over GST control)"
same,binding signal,[4],"1.12 fold enrichment (6-mer frequency, TF over GST control)"
same,binding signal,[5],"1.05 fold enrichment (6-mer frequency, TF over GST control)"
same,binding signal,[6],"1.09 fold enrichment (6-mer frequency, TF over GST control)"
same,binding signal,[7],"1.21 fold enrichment (6-mer frequency, TF over GST control)"
same,binding signal,[8],"1.08 fold enrichment (6-mer frequency, TF over GST control)"
